Data taken from PubChem BioAssay.
Where “and” joins values, the source holds several entries; their conditions need not be identical. Equal values may be shown once. Records with an inconclusive call do not appear. Calls of active or inactive are those of the source.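 How the source made its calls, unless noted: active means normalized viability below 100% at a tested concentration; inactive means the rest.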

Tests used:
[1] = viability loss in pontine glioma line – cell-based, SU-DIPG-XVII, MIPE5.0, CellTiter-Glo, qHTS, dose response (AID 1347060; cut-off not given, nearly all actives have AC50 up to about 26 µM;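 on AC50: cells exposed to compound for 48 hours before viability readout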); conditions: CellTiter-Glo ATP luminescence
[2] = viability loss in pontine glioma line – cell-based, JHH-DIPG-1, MIPE4.0, CellTiter-Glo, qHTS, dose response (AID 1347062; cut-off not given, nearly all actives have AC50 up to about 27 µM;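 further: cells exposed to compound for two days before readout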); conditions: JHH-DIPG-1 viability, CellTiter-Glo ATP luminescence
[3] = viability loss in pontine glioma line – cell-based, SU-DIPG-IV, MIPE4.0, CellTiter-Glo, qHTS, dose response (AID 1347063; cut-off not given, nearly all actives have AC50 up to about 30 µM;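 further: compound exposure lasted 48 hours before the viability readout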); conditions: CellTiter-Glo ATP luminescence
[4] = viability loss in pontine glioma line – cell-based, SU-DIPG-XIII, MIPE5.0, CellTiter-Glo, qHTS, dose response (AID 1347064; cut-off not given, nearly all actives have AC50 up to about 23 µM;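 on AC50: cells exposed to compound for 48 hours before the viability read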); conditions: CellTiter-Glo ATP luminescence
[5] = viability loss in pontine glioma line – cell-based, SU-DIPG-XXV, MIPE5.0, CellTiter-Glo, qHTS, dose response (AID 1347065; cut-off not given, nearly all actives have AC50 up to about 26 µM;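 further: cells exposed to compound for 48 hours before ATP readout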); conditions: CellTiter-Glo ATP luminescence
[6] = growth inhibition of DIPG cells – cell-based, MIPE4.0 library, CellTiter-Glo luminescence, qHTS (AID 1347066; cut-off not given, nearly all actives have AC50 up to about 30 µM;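 further: cells exposed to compound for 48 hours before readout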); conditions: SU-DIPG-VI viability, CellTiter-Glo ATP luminescence
[7] = JHH-DIPG-1 glioma cell viability, MIPE5.0 library, CellTiter-Glo luminescence, qHTS (AID 1347067; cut-off not given, nearly all actives have AC50 up to about 26 µM;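 further: cells exposed to compound for 48 hours before readout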); conditions: JHH-DIPG-1 glioma viability, CellTiter-Glo ATP luminescence
[8] = growth inhibition of DIPG cells – cell-based, MIPE5.0 library, qHTS (AID 1347068; cut-off not given, nearly all actives have IC50 up to about 30 µM;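 on IC50: cells exposed to compound for 48 hours before viability readout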); conditions: SU-DIPG-XXV viability
[9] = viability loss with induced miR-34 in A549 – imaging, A549 dox-inducible miR-34, nuclei and caspase counts, primary screen (AID 1347080;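 active means compounds whose cell count with miR-34 switched on is under 0.7 times the count with it off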); conditions: A549 miR-34 inducible, Hoechst nuclei count, 48 h
[10] = MELAS cybrid and Rieske KO viability enhancers – cell-based, MELAS cybrids, Rieske KO mouse fibroblasts, CellTiter-Glo, primary screen (AID 1508586;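 active means mean z-score across replicates of 1.96 or higher in either the MELAS or the Rieske mutant cell line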;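 further: z relative to plate mean and SD of compound and empty wells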); conditions: low glucose
[11] = viability loss in pontine glioma line – cell-based, SU-DIPG-XIII, MIPE4.0, CellTiter-Glo, qHTS, dose response (AID 1347061; cut-off not given, nearly all actives have AC50 up to about 37 µM;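 further: cells exposed to compound for 48 hours before readout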); conditions: CellTiter-Glo ATP luminescence
[12] = P. berghei load reduction in hepatocytes – cell-based, HepG2, luciferase luminescence, HepG2 viability, primary screen (AID 624349; in the data active means parasite load remaining mostly below about 12%, no sharp cut-off; inactive means mostly above about 10%;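 further: 100% = mean of DMSO negative control wells on the same plate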); conditions: P. berghei liver stage in HepG2, luciferase luminescence, concentration not given here; parasite load remaining: stronger effect = lower value; viability: measured here: HepG2 viability without parasites
[13] = drug combination growth inhibition, ovarian cancer – cell-based, oncology-focused library, rucaparib conditional, profiling panel (AID 1508598); conditions: patient-derived ovarian cancer cells, CellTiter-Glo viability, 144 h, stronger effect = lower value
[14] = stronger effect = lower value, cell number ratio, induced over uninduced
[15] = measured here: relative caspase fold change +Dox/-Dox
[16] = measured here: total cells with miR-34 induction, stronger effect = lower value
[17] = measured here: total cells without miR-34 induction
[18] = MELAS cybrid survival, CellTiter-Glo 48 h, stronger effect = higher value
[19] = Rieske KO mouse fibroblast survival, CellTiter-Glo 72 h
[20] = at 0.000305 µM, OCI-C5x cells, with rucaparib 10 µM, 100% = cells with rucaparib alone
[21] = at 0.000305 µM, OCI-C5x cells, without rucaparib
[22] = at 0.000305 µM, OCI-P5x cells, with rucaparib 20 µM, 100% = cells with rucaparib alone
[23] = at 0.000305 µM, OCI-P5x cells, without rucaparib
[24] = at 0.00122 µM, OCI-C5x cells, with rucaparib 10 µM, 100% = cells with rucaparib alone
[25] = at 0.00122 µM, OCI-C5x cells, without rucaparib
[26] = at 0.00122 µM, OCI-P5x cells, with rucaparib 20 µM, 100% = cells with rucaparib alone
[27] = at 0.00122 µM, OCI-P5x cells, without rucaparib
[28] = at 0.00488 µM, OCI-C5x cells, with rucaparib 10 µM, 100% = cells with rucaparib alone
[29] = at 0.00488 µM, OCI-C5x cells, without rucaparib
[30] = at 0.00488 µM, OCI-P5x cells, with rucaparib 20 µM, 100% = cells with rucaparib alone
[31] = at 0.00488 µM, OCI-P5x cells, without rucaparib
[32] = at 0.0195 µM, OCI-C5x cells, with rucaparib 10 µM, 100% = cells with rucaparib alone
[33] = at 0.0195 µM, OCI-C5x cells, without rucaparib
[34] = at 0.0195 µM, OCI-P5x cells, with rucaparib 20 µM, 100% = cells with rucaparib alone
[35] = at 0.0195 µM, OCI-P5x cells, without rucaparib
[36] = at 0.0781 µM, OCI-C5x cells, with rucaparib 10 µM, 100% = cells with rucaparib alone
[37] = at 0.0781 µM, OCI-C5x cells, without rucaparib
[38] = at 0.0781 µM, OCI-P5x cells, with rucaparib 20 µM, 100% = cells with rucaparib alone
[39] = at 0.0781 µM, OCI-P5x cells, without rucaparib
[40] = at 0.313 µM, OCI-C5x cells, with rucaparib 10 µM, 100% = cells with rucaparib alone
[41] = at 0.313 µM, OCI-C5x cells, without rucaparib
[42] = at 0.313 µM, OCI-P5x cells, with rucaparib 20 µM, 100% = cells with rucaparib alone
[43] = at 0.313 µM, OCI-P5x cells, without rucaparib
[44] = at 1.25 µM, OCI-C5x cells, with rucaparib 10 µM, 100% = cells with rucaparib alone
[45] = at 1.25 µM, OCI-C5x cells, without rucaparib
[46] = at 1.25 µM, OCI-P5x cells, with rucaparib 20 µM, 100% = cells with rucaparib alone
[47] = at 1.25 µM, OCI-P5x cells, without rucaparib
[48] = at 5 µM, OCI-C5x cells, with rucaparib 10 µM, 100% = cells with rucaparib alone
[49] = at 5 µM, OCI-C5x cells, without rucaparib
[50] = at 5 µM, OCI-P5x cells, with rucaparib 20 µM, 100% = cells with rucaparib alone
[51] = at 5 µM, OCI-P5x cells, without rucaparib

Cc1ccc(NC(=O)C2(c3ccc4c(c3)OC(F)(F)O4)CC2)nc1-c1cccc(C(=O)O)c1
inactive: outcome [1] | outcome [4] | outcome [5] | outcome [7] | outcome [8] | fold change [9, 14] 0.92 | z-score [10, 18] -0.25
0.757: fold change [9, 15]
active: AC50 [2] 83.3 nM | AC50 [3] 118 nM | AC50 [6] 1.18 µM
-0.226: z-score [10, 19]
8150: cell count [9, 16]
8860: cell count [9, 17]

C=C1C(=O)OC2/C=C(/C)CC/C=C(/C)CCC12 (stereo not given)
active: AC50 [1] 20.9 µM | AC50 [5] 18.6 µM | AC50 [7] 16.6 µM
inactive: outcome [11]

Clc1ccc(COC(Cn2ccnc2)c2ccc(Cl)cc2Cl)cc1 (stereo not given)
inactive: outcome [11]
active: AC50 [1] 18.6 µM | AC50 [5] 16.6 µM | AC50 [7] 13.2 µM

Cc1cc(CN2CCN(c3c(Br)cnc4nc(-c5ccc(N6CCN(C)CC6)cc5)[nH]c34)CC2)no1
active: AC50 [1] 1.66 µM | AC50 [2] 7430 nM | AC50 [3] 5260 nM | AC50 [4] 3.32 µM | AC50 [5] 1.05 µM | AC50 [6] 14.8 µM | AC50 [7] 2.63 µM | IC50 [8] 8.33 µM
-0.677: z-score [10, 19]
3400: cell count [9, 16]
0.921: fold change [9, 15]
3250: cell count [9, 17]
inactive: fold change [9, 14] 1.05 | z-score [10, 18] -0.545

CCn1nnc2c(N3CCOCC3)nc(-c3ccc(NC(=O)Nc4ccc(C(=O)N5CCN(C)CC5)cc4)cc3)nc21
active: AC50 [1] 0.372 µM | AC50 [2] 469 nM | AC50 [3] 14.8 nM | AC50 [4] 0.742 µM | AC50 [5] 0.372 µM | AC50 [6] 0.166 µM | AC50 [7] 0.934 µM | IC50 [8] 0.742 µM

COc1cc(NC(=O)c2ccc(-c3ccc(Cl)cc3)o2)cc(OC)c1
inactive: outcome [1] | outcome [4] | outcome [5] | outcome [6] | outcome [7] | outcome [8] | fold change [9, 14] 0.861 | z-score [10, 18] -0.392
0.568: z-score [10, 19]
11100: cell count [9, 17]
0.756: fold change [9, 15]
9550: cell count [9, 16]
active: AC50 [2] 935 nM | AC50 [3] 6620 nM

CC(C)n1c(/C=C/[C@H](O)C[C@H](O)CC(=O)O)c(-c2ccc(F)cc2)c2ccccc21
92.6%: viability [12]
1560: cell count [9, 17]
active: AC50 [1] 8.33 µM
1670: cell count [9, 16]
inactive: parasite load remaining [12] 134% | outcome [11] | outcome [6] | outcome [8] | fold change [9, 14] 1.07 | z-score [10, 18] -2.58
0.0762: z-score [10, 19]
0.873: fold change [9, 15]

COc1cc2nccc(Oc3ccc(NC(=O)C4(C(=O)Nc5ccc(F)cc5)CC4)cc3)c2cc1OC
active: AC50 [1] 13.2 µM | AC50 [2] 2350 nM | AC50 [3] 4690 nM | AC50 [4] 16.6 µM | AC50 [5] 7.42 µM | AC50 [7] 11.8 µM | IC50 [8] 8.33 µM | viability [13, 22] 85.5% | viability [13, 23] 68.9% | viability [13, 26] 59.2% | viability [13, 27] 22.8% | viability [13, 30] 94.7% | viability [13, 31] 99.9% | viability [13, 34] 94.3% | viability [13, 38] 93.1% | viability [13, 42] 87.8% | viability [13, 43] 94.8% | viability [13, 46] 84.5% | viability [13, 47] 91.5% | viability [13, 50] 74.7% | viability [13, 51] 85.4%
0.894 and 0.677: fold change [9, 15]
inactive: fold change [9, 14] 1.18 and 1.06 | z-score [10, 18] -0.475 and -0.436 | viability [13, 20] 114% | viability [13, 21] 126% | viability [13, 24] 115% | viability [13, 25] 119% | viability [13, 28] 110% | viability [13, 29] 114% | viability [13, 32] 118% | viability [13, 33] 122% | viability [13, 35] 101% | viability [13, 36] 127% | viability [13, 37] 115% | viability [13, 39] 101% | viability [13, 40] 130% | viability [13, 41] 129% | viability [13, 44] 147% | viability [13, 45] 133% | viability [13, 48] 146% | viability [13, 49] 133%
1540 and 3490: cell count [9, 17]
1810 and 3700: cell count [9, 16]
1.25 and 1.04: z-score [10, 19]

CC(C)c1nn(-c2c(Cl)cccc2Cl)c2nc(Cc3ccc(OCCO)cc3)[nH]c(=O)c12
79.7%: viability [12]
inactive: parasite load remaining [12] 77.3%
active: AC50 [1] 0.0417 µM | AC50 [2] 118 nM | AC50 [3] 83.3 nM | AC50 [4] 0.0468 µM | AC50 [5] 0.0417 µM | AC50 [7] 0.0468 µM | IC50 [8] 0.0833 µM

COc1cc(OC)c(/C=C/S(=O)(=O)Cc2ccc(OC)c(NCC(=O)O)c2)c(OC)c1
active: AC50 [1] 0.0934 µM | AC50 [2] 935 nM | AC50 [3] 26.4 nM | AC50 [4] 0.295 µM | AC50 [5] 0.118 µM | AC50 [7] 0.118 µM | IC50 [8] 0.0661 µM | viability [13, 23] 75.1% | viability [13, 32] 91.1% | viability [13, 33] 88% | viability [13, 34] 94.8% | viability [13, 35] 61.6% | viability [13, 36] 53.4% | viability [13, 37] 45% | viability [13, 38] 73.5% | viability [13, 39] 23.1% | viability [13, 40] 50.7% | viability [13, 41] 35.9% | viability [13, 42] 56.6% | viability [13, 43] 20.6% | viability [13, 44] 37.8% | viability [13, 45] 32.9% | viability [13, 46] 54.9% | viability [13, 47] 14.5% | viability [13, 48] 36.1% | viability [13, 49] 29% | viability [13, 50] 52% | viability [13, 51] 12.1%
inactive: viability [13, 20] 110% | viability [13, 21] 120% | viability [13, 22] 106% | viability [13, 24] 114% | viability [13, 25] 111% | viability [13, 26] 102% | viability [13, 27] 104% | viability [13, 28] 107% | viability [13, 29] 115% | viability [13, 30] 103% | viability [13, 31] 101%

Oc1ccc(-c2ccc(-c3cc(Nc4cccc(CNC5CC5)c4)n[nH]3)cc2)c(O)c1
active: AC50 [1] 6.61 µM | AC50 [2] 1660 nM | AC50 [3] 4690 nM | AC50 [4] 13.2 µM | AC50 [5] 7.42 µM | AC50 [6] 16.6 µM | IC50 [8] 26.3 µM
